Results filed as inconclusive are left out. Activity calls are given as the source filed them. Unless noted, calls follow the shape of the dose curve; as a rule, active = well fitted curve in either direction with a large enough effect (not every such curve was filed as active); inconclusive = small, poorly fitted or top-dose-only effect, or another doubt; inactive = flat fitted curve, though single readings scatter.
Experiments:
[1] = target: Lysosomal acid glucosylceramidase (Homo sapiens) (UniProt P04062); test: Glucocerebrosidase-p2 (AID 348; in the data active = potency below about 10 µM; also: potency is read from the fitted curve at half-maximal effect); conditions: purified GBA, blue fluorogenic substrate, 40 min
Lysosomal acid glucosylceramidase (Homo sapiens), sequence (P04062 whole entry, looked up): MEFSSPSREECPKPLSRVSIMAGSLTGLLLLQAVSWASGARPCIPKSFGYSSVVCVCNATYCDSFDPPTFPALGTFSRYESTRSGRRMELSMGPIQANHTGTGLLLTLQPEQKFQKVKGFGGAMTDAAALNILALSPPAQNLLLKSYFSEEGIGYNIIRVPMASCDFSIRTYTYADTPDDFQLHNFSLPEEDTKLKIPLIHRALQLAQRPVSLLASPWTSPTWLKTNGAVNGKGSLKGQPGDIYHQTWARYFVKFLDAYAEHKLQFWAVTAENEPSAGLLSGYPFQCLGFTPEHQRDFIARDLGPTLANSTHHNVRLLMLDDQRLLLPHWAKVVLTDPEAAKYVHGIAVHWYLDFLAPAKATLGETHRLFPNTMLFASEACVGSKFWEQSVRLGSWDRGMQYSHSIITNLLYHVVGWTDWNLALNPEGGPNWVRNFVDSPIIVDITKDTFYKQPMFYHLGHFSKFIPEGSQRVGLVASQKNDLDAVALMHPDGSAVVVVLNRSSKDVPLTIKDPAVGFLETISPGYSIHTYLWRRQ
In short: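 Compounds titrated from 0.6 nM upwards against 0.2 nM enzyme in pH 5.9 citric acid/KH2PO4, taurocholate, tween-20; blue fluorogenic substrate 80 uM, 40 min room temperature, stopped and read Ex 365/Em 440 for AC50.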

[2] = AP1 Signaling Pathway (AID 357); conditions: ME-180 AP-1-bla reporter, EGF-induced, beta-lactamase ratio, 5 h; at 7.69 µM (top of the series) unless noted;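 also: ME-180 reporter cells stimulated with EGF at its EC50 level; % is scaled to controls: 0 for no effect and ±100 for the full control effect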
In short: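 Titration-series screen for positive or negative modulators of EC50 EGF-induced signaling in ME-180 cells carrying an AP-1-driven beta-lactamase reporter. After 5 hours at 37 degrees Celsius, CCF4 460nm/530nm emission ratio gave %Activity; AC50 values derived.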

[3] = target: Cytochrome P450 1A2 (Homo sapiens) (UniProt P05177); test: p450-cyp1a2 (AID 410; calls by dose curve; also: potency is read from the fitted curve at half-maximal effect;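 as to activity change, negative = inhibition: -100% = full effect of reference inhibitor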); conditions: recombinant CYP1A2, luciferin-ME demethylation, luminescence; series mostly up to 57 µM
Cytochrome P450 1A2 (Homo sapiens), sequence (P05177 whole entry, looked up): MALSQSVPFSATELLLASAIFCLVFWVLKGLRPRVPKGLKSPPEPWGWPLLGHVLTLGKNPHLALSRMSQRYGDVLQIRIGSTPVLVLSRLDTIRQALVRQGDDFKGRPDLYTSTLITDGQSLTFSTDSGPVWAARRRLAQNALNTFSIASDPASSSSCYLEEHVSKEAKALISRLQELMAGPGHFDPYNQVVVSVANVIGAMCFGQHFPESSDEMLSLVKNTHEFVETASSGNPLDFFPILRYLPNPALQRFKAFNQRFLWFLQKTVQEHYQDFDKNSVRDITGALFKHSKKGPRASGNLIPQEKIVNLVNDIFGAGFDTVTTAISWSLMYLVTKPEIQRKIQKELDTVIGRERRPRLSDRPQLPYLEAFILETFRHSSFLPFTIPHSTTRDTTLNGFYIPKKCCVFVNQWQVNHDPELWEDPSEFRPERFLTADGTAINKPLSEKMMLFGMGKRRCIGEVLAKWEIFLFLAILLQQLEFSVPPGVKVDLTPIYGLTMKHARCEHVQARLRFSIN
In short: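 Luminescent readout of luciferin formed from Luciferin-ME by human CYP1A2; data normalized against complete inhibition by 57 uM furafylline. Enzyme 20nM, substrate 100uM at Km, 100mM KPO4 buffer, 60 min reaction at room temperature.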

[4] = NFAT Signaling Pathway (AID 444); conditions: Jurkat NFAT-bla M1, carbachol, beta-lactamase ratio, 5 h; at 7.69 µM (top of the series) unless noted;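 also: carbachol stimulus at about its EC50 of 1 µM final; % is scaled to controls: 0 for no effect and ±100 for the full control effect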
In short: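 Jurkat cells carrying an NFAT-driven β-lactamase reporter and co-transfected muscarinic M1 receptor were treated with compound plus carbachol (1 uM final, an EC50 level) for 5 h at 37 °C. CCF4 loading followed for 1 h at RT; 460/530 nm ratio gave %activity.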

[5] = Stat Signaling Pathway (AID 446); conditions: ME-180 SIE beta-lactamase reporter, IL-6 stimulated, 5 h; at 7.69 µM (top of the series) unless noted;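 also: ME-180 cervical cancer cells given 40 pM IL-6 alongside compound; SIE-controlled beta-lactamase reporter measured as 460/530 nm FRET emission ratio; % is scaled to controls: 0 for no effect and ±100 for the full control effect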
In short: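 ME-180 cells carrying a SIE-driven beta-lactamase reporter are stimulated with 40 pM IL-6 for 5 h at 37C in the presence of compound. The 460/530 nm FRET substrate ratio is read after 2.5 h at RT. Data are normalised to 300 pM IL-6 and to 125 nM JAK inhibitor controls.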

[6] = target: Glucocorticoid receptor (Homo sapiens) (UniProt P04150); test: GR-EFC Redistribution (AID 451; calls by dose curve; also: potency is read from the fitted curve at half-maximal effect); conditions: CHO-K1 GR-EFC translocation, beta-gal luminescence, 2 h
Glucocorticoid receptor (Homo sapiens), sequence (P04150 whole entry, looked up, the tested form may be a part): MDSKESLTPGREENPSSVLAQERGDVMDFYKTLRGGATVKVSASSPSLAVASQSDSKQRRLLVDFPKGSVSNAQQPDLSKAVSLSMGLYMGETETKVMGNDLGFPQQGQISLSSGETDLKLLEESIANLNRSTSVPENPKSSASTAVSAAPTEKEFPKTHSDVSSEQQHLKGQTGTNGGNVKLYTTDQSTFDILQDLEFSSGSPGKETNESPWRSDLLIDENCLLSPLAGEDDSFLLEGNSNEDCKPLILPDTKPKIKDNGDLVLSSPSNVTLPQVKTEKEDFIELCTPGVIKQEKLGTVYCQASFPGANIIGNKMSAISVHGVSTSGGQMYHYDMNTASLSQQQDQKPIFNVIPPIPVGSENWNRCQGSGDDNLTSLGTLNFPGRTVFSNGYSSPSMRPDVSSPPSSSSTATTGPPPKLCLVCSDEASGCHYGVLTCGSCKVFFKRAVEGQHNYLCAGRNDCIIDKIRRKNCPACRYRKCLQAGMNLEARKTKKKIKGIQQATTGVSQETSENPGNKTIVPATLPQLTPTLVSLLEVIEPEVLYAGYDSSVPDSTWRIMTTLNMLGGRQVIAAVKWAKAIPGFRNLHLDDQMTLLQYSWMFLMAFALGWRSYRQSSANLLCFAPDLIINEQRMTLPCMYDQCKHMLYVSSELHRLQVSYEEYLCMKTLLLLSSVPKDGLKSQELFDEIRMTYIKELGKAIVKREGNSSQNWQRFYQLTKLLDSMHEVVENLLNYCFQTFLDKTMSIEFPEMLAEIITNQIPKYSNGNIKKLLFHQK
In short: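 CHO-K1 cells stably expressing nuclear-localized β-gal enzyme acceptor and GR fused C-terminally to the enzyme donor fragment; ligand-driven nuclear translocation restores β-gal by complementation. Compounds titrated up to 46 uM final, 2 h at 37 °C; luminescence read.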

[7] = target: 3',5'-cyclic-AMP phosphodiesterase 4B (Homo sapiens) (UniProt Q07343); test: qHTS Assay for Inhibitors of PDE-IV (AID 607; active = well fitted activation curve with a large enough effect in the main read-out, with a control signal flat, not every such curve was filed as active; also: % of control where 0% means no effect); conditions: HEK293 ACTOne CNG channel cells, membrane potential fluorescence; series mostly up to 22.9 µM
3',5'-cyclic-AMP phosphodiesterase 4B (Homo sapiens), sequence (Q07343 whole entry, looked up): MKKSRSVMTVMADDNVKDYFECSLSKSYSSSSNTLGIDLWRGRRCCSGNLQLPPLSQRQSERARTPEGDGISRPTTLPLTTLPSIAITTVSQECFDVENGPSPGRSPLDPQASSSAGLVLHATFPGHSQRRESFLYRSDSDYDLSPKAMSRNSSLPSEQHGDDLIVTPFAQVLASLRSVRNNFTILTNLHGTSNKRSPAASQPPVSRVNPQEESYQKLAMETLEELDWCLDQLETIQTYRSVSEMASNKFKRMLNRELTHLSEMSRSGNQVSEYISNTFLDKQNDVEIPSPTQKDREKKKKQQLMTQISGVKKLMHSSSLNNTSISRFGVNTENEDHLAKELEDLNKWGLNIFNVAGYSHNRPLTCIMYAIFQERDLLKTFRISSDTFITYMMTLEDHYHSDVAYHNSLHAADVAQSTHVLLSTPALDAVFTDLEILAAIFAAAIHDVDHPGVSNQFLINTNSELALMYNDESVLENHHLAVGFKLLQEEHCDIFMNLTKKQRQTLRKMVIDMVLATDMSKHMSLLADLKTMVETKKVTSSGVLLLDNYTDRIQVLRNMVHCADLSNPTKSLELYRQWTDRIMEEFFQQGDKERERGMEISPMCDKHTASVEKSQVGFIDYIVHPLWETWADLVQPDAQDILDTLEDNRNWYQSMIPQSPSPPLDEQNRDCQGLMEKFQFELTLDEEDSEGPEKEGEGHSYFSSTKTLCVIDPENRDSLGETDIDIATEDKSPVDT
In short: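 HEK293 ACTOne cells with CNG channel (1000/well), endogenous PDE4; membrane potential dye, compounds up to 22.9 uM final. Fluorescence Ex 535/Em 590; RO 20-1724 (100 uM final) as reference.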

[8] = qHTS Assay for Lipid Storage Modulators (AID 1519; calls by dose curve); conditions: Drosophila S3 cells, BODIPY lipid droplet/cell ratio, laser cytometry, cells loaded with oleic acid; for activity change, negative = inhibition: at 57.5 µM (top of the series)
In short: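 Cells seeded at 5,000 per well were treated with compounds over a concentration series and loaded with oleic acid (400 uM, as added). Lipid droplet fluorescence (488 nm excitation, 500-530 nm channel) was read by laser-scanning cytometry and normalized to 20 uM Triacsin C.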

[9] = Primary qHTS for small molecule stabilizers of the endoplasmic reticulum resident proteome: Secreted ER Calcium Modulated Protein (SERCaMP) assay (AID 1508630; active = well fitted curve in the direction sought with a large enough effect; an effect the other way counts as inactive or inconclusive; also: % is scaled to controls: 0 for no effect and ±100 for the full control effect); conditions: SH-SY5Y GLuc-SERCaMP (Gaussia luciferase released on ER calcium loss) secretion, thapsigargin, luminescence; series mostly up to 38.4 µM
In short: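 GLuc-SERCaMP-expressing SH-SY5Y cells, pretreated 16 h with compound, are challenged with thapsigargin to empty ER calcium stores; after 4 h, coelenterazine is added directly to the medium and luminescence is imaged.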

[10] = target: Glucocorticoid receptor (Homo sapiens) (UniProt P04150); test: GR-GFP Redistribution (AID 450;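 active = compounds whose dose series gives a full or clear partial fitted curve of increased nuclear translocation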; also: potency is read from the fitted curve at half-maximal effect); conditions: U2OS GR-GFP nuclear translocation, laser cytometry, 2 h
[11] = target: Mitogen-activated protein kinase 10 (Mus musculus) (UniProt Q61831); test: JNK3 AlphaScreen Assay (AID 530); conditions: JNK3 lysate, c-Jun phosphorylation; series mostly up to 57.1 µM
In short: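 Inhibitors reduce antibody binding to phosphorylated biotin-cJun, lowering AlphaScreen luminescence. Lysates from HepG2 cells pre-activated by IL-1beta plus TNF-alpha supplied JNK3; compounds were titrated.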

[12] = Confirmation and Secondary Assay for Modulators of Hemoglobin Beta Chain Splicing at IVS2 654 locus (AID 910; active = well fitted curve in the direction sought with a large enough effect; an effect the other way counts as inactive or inconclusive;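 also: per-well total GFP intensity by laser scanning cytometry after 2-day treatment; % of control where 0% means no effect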); conditions: HeLa EGFP-654 splicing reporter, GFP fluorescence, 48 h; series mostly up to 38.3 µM
In short: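 HeLa cells stably carrying EGFP interrupted by mutant beta-globin IVS2-654 intron (CMV-driven) were treated with compound for 2 days at 37C; corrected splicing was scored as total peak GFP intensity per well (488 nm excitation, 500-520 nm emission).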

[13] = target: Ubiquitin carboxyl-terminal hydrolase 1 (Homo sapiens) (UniProt O94782); test: Inhibitors of USP1/UAF1: Pilot qHTS (AID 504865; active = well fitted curve in the direction sought with a large enough effect; an effect the other way counts as inactive or inconclusive;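 also: rhodamine fluorescence freed from ubiquitin-rhodamine substrate followed over time; top concentration of the series differs between compounds; % is scaled to controls: 0 for no effect and ±100 for the full control effect; nearly all actives have a fitted effect of over 35% in size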); conditions: purified USP1/UAF1, Ub-rhodamine cleavage fluorescence; series mostly up to 54.9 µM
Ubiquitin carboxyl-terminal hydrolase 1 (Homo sapiens), sequence (O94782 whole entry, looked up): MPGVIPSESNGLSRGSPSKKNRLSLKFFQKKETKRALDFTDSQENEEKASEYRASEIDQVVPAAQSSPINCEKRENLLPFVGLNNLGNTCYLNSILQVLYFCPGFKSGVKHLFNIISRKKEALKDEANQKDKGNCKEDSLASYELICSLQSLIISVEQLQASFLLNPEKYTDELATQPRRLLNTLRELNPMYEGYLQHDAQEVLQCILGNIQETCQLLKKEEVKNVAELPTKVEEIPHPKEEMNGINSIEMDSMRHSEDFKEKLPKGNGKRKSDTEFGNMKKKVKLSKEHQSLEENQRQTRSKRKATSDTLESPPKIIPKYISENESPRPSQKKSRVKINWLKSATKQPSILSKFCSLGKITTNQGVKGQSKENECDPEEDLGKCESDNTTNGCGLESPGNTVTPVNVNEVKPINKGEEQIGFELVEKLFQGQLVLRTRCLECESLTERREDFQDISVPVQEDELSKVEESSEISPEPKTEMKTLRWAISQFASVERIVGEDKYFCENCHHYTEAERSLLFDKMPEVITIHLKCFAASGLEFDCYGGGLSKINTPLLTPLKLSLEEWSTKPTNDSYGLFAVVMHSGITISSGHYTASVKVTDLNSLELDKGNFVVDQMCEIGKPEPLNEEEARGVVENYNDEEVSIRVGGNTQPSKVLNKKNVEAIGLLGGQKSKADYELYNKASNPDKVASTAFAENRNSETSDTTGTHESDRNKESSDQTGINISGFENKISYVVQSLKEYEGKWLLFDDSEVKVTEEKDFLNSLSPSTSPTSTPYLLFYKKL
In short: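 Enzyme-free wells gave the negative control, while test wells held 1nM USP1/UAF1 preincubated with compound for 15 min at room temperature. Ub-Rho at 150nM final started the reaction, and fluorescence at 480/540 nm was recorded kinetically.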

[14] = target: Cytochrome P450 3A4 (Homo sapiens) (UniProt P08684); test: qHTS Assay for Activators of Cytochrome P450 3A4 (AID 885; active = well fitted curve in the direction sought with a large enough effect; an effect the other way counts as inactive or inconclusive; also: nearly all actives have a fitted effect of over 65% in size); conditions: recombinant CYP3A4, Luciferin-PPXE luminescence, 60 min; series mostly up to 57.1 µM
Cytochrome P450 3A4 (Homo sapiens), sequence (P08684 whole entry, looked up): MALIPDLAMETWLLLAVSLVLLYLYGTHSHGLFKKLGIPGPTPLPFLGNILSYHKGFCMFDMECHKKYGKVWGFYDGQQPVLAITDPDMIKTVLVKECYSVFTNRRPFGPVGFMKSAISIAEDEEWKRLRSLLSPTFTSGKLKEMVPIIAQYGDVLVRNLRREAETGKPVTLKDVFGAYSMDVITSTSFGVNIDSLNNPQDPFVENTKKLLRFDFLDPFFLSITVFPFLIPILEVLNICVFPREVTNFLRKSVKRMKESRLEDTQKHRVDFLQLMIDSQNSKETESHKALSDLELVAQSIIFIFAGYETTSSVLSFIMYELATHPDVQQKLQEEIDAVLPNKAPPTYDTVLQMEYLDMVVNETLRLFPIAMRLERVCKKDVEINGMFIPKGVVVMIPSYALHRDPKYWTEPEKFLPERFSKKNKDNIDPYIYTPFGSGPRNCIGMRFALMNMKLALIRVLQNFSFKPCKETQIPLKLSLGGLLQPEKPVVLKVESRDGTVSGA
In short: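 Human CYP3A4 (20 nM) with Luciferin-PPXE at 25 uM (its KM) in 200 mM KPO4; 10 min compound preincubation, then NADPH regeneration and 60 min reaction at RT. Luciferin read by luminescence; normalized to 57 uM ketoconazole full inhibition.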

[15] = target: Cytochrome P450 3A4 (Homo sapiens) (UniProt P08684); test: qHTS Assay for Inhibitors and Substrates of Cytochrome P450 3A4 (AID 884; active = well fitted curve in the direction sought with a large enough effect; an effect the other way counts as inactive or inconclusive; also: nearly all actives have a fitted effect of over 50% in size; also: potency is read from the fitted curve at half-maximal effect); conditions: recombinant CYP3A4, Luciferin-PPXE luminescence; series mostly up to 57.1 µM
In short: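 20 nM human CYP3A4 with 25 uM Luciferin-PPXE (at KM) in 200 mM KPO4, preincubated 10 min with compound; NADPH regeneration started a 60 min RT reaction. Luciferin detected by luminescence, normalized to 57 uM ketoconazole as full inhibition.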

[16] = measured here: cell count channel max response
[17] = measured here: lipid channel max response

O=C(c1ccco1)N1CCC2(CC1)CCN(c1cccc(-c3ccccc3)c1)CC2
active: Potency [3] 15.8 µM
9.11%: max response [8, 17]
inactive: Potency [1] > 11.4 µM | activity change, negative = inhibition [2] 8.59% | activity change, negative = inhibition [4] -13.9% | activity, negative = inhibition [5] -16.1% | Potency [6] > 46 µM | Potency [7] | activity change, negative = inhibition [8] 5.77% | Potency [9]
-0.036%: max response [8, 16]

CS(=O)(=O)Nc1cccc(-c2nccc(NCc3ccccc3)n2)c1
inactive: Potency [1] > 11.4 µM | activity change, negative = inhibition [2] -20% | activity change, negative = inhibition [4] -4.2% | activity, negative = inhibition [5] -11.8% | Potency [10] > 46 µM | Potency [6] > 46 µM | outcome [11] | Potency [7] | outcome [12] | activity change, negative = inhibition [8] 6.93% | Potency [13] | Potency [9]
-0.959%: max response [8, 16]
4.33%: max response [8, 17]

COc1ccc(-c2nc3cnc(N4CCNCC4)nc3n(Cc3ccc(F)cc3)c2=O)cc1
inactive: Potency [1] > 11.4 µM | Potency [3] | Potency [10] > 9.22 µM | Potency [6] > 46 µM | outcome [11] | Potency [14] | activity change, negative = inhibition [8] 4.56% | Potency [9]
24.4%: max response [8, 17]
15.2%: max response [8, 16]
active: activity change, negative = inhibition [2] 83.5% [activator] | activity change, negative = inhibition [4] 88% [activator]

Cn1cccc1C(=O)N1CCC[C@@]2(CCN(Cc3ccccc3)C2)C1
5.36%: max response [8, 16]
9.58%: max response [8, 17]
active: Potency [3] 10 µM
inactive: Potency [1] > 11.4 µM | activity change, negative = inhibition [2] -8.23% | activity change, negative = inhibition [4] -14.1% | Potency [6] > 46 µM | outcome [11] | Potency [7] | Potency [14] | activity change, negative = inhibition [8] 3.81% | Potency [9]

Cc1noc(C)c1C(=O)N1CCC2(CC1)CCN(c1cccc(-c3ccccc3)c1)CC2
-15.8%: max response [8, 17]
inactive: Potency [1] > 11.4 µM | activity change, negative = inhibition [2] -13.8% | Potency [3] | activity change, negative = inhibition [4] -2.13% | Potency [6] > 46 µM | outcome [11] | Potency [7] | Potency [15] | activity change, negative = inhibition [8] -7.36% | Potency [9]
-11.4%: max response [8, 16]

O=C(c1ccncc1)N1CCC[C@@]2(CCN(c3ccccn3)C2)C1
inactive: activity change, negative = inhibition [2] -20.6% | activity change, negative = inhibition [4] 6.17% | activity, negative = inhibition [5] -0.0595% | Potency [6] > 46 µM | outcome [11] | Potency [7] | Potency [14] | activity change, negative = inhibition [8] 4.35% | Potency [9]
14.4%: max response [8, 16]
22.3%: max response [8, 17]
active: Potency [3] 20 µM | Potency [15] 7.94 µM

CS(=O)(=O)N1CCC[C@@]2(CCN(Cc3ccccc3)C2)C1
7.6%: max response [8, 17]
inactive: Potency [1] > 11.4 µM | activity change, negative = inhibition [2] 0.761% | activity change, negative = inhibition [4] 1.85% | activity, negative = inhibition [5] 23.6% | Potency [6] > 46 µM | outcome [11] | Potency [7] | activity change, negative = inhibition [8] 2.55% | Potency [9]
2.42%: max response [8, 16]

c1cncc(CNc2ncncc2-c2ccc3c(c2)OCO3)c1
active: Potency [3] 0.398 µM | Potency [15] 0.398 µM
22.7%: max response [8, 17]
inactive: activity change, negative = inhibition [2] -3.33% | activity change, negative = inhibition [4] 6.22% | activity, negative = inhibition [5] 0.562% | Potency [6] > 46 µM | outcome [11] | Potency [7] | Potency [14] | outcome [12] | activity change, negative = inhibition [8] 8.63% | Potency [13] | Potency [9]
10.5%: max response [8, 16]

COc1ccc(C(=O)N2CCC3(CCN(C)CC3)CC2)cc1
12.9%: max response [8, 17]
inactive: Potency [1] > 11.4 µM | Potency [3] | activity change, negative = inhibition [4] -8.24% | activity, negative = inhibition [5] 2.9% | Potency [6] > 46 µM | outcome [11] | Potency [7] | activity change, negative = inhibition [8] 3.67% | Potency [9]
8.31%: max response [8, 16]

COc1ccccc1CN1CC2(CCN(S(C)(=O)=O)CC2)C1
24%: max response [8, 17]
inactive: Potency [1] > 11.4 µM | Potency [3] | activity change, negative = inhibition [4] -7.23% | activity, negative = inhibition [5] 4.21% | Potency [6] > 46 µM | outcome [11] | Potency [7] | activity change, negative = inhibition [8] 6.08% | Potency [9]
11.6%: max response [8, 16]

Cc1noc(C)c1-c1cc(NC2CC2)ncn1
active: Potency [3] 0.316 µM
17%: max response [8, 16]
27.1%: max response [8, 17]
inactive: Potency [1] > 11.4 µM | activity change, negative = inhibition [4] 3.57% | activity, negative = inhibition [5] 5.59% | Potency [10] > 46 µM | Potency [6] > 46 µM | outcome [11] | Potency [7] | Potency [14] | outcome [12] | activity change, negative = inhibition [8] 11% | Potency [13] | Potency [9]

CN(Cc1ccco1)c1ncnc2ccc(-c3cccc(C#N)c3)cc12
active: Potency [3] 0.501 µM
2.39%: max response [8, 17]
-3.6%: max response [8, 16]
inactive: Potency [1] > 11.4 µM | activity change, negative = inhibition [4] 19.8% | activity, negative = inhibition [5] -5.78% | Potency [10] > 46 µM | Potency [6] > 46 µM | outcome [11] | Potency [7] | Potency [14] | outcome [12] | activity change, negative = inhibition [8] 6.34% | Potency [13] | Potency [9]

COc1ccc(NC(=O)N2CCCC3(CCN(C(=O)c4csnn4)CC3)C2)cc1
11.2%: max response [8, 16]
inactive: Potency [1] > 11.4 µM | Potency [3] | activity change, negative = inhibition [4] -2.25% | activity, negative = inhibition [5] -9.13% | Potency [6] > 46 µM | outcome [11] | Potency [7] | Potency [14] | activity change, negative = inhibition [8] 6.81% | Potency [9]
22.4%: max response [8, 17]

Source: PubChem BioAssay (NCATS)
